Laboratory results reported in PubChem BioAssay AID1159580 (chemical genetic matrix, 2015).
Where “and” joins values, the source holds several entries; their conditions need not be identical. Identical values can stand only once. About 2,000 (36%) of roughly 5,500 compounds were called active. Not shown: some 18% with an inconclusive outcome. Cut-off read from the data, not from the text of the source: active = normalized growth mostly below about 0.91 (no sharp cut-off); inconclusive = no clear call, values can overlap the other calls; inactive = mostly above about 0.92. This is one part of the list.

Test: chemical genetic growth profiling, strain panel (AID 1159580);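 note: tested at 20 µM; growth read once vehicle control cultures reached saturation at 30 °C; 1 = growth at the plate median or of vehicle wells; lower values mean less growth of the strain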
Conditions: S. cerevisiae deletion strains, growth OD

Measured: normalized growth

CCCCc1nc(Cl)c(CO)n1Cc1ccc(-c2ccccc2-c2nn[nH]n2)cc1
inactive: locus YAL013W, strain DEP1, stronger effect = lower value 1.01 | locus YAL021C, strain ccr4, stronger effect = lower value 0.992 | locus YAL026C, strain drs2, stronger effect = lower value 0.99 | locus YAL030W, strain snc1, stronger effect = lower value 0.974 | locus YBL061C, strain skt5, stronger effect = lower value 0.99 | locus YBR009C, strain hhf1, stronger effect = lower value 0.993 | locus YBR021W, strain FUR4, stronger effect = lower value 1.01 | locus YBR023C, strain chs3, stronger effect = lower value 0.981 | locus YBR171W, strain sec66, stronger effect = lower value 0.994 | locus YBR229C, strain ROT2, stronger effect = lower value 1.01 | locus YBR231C, strain swc5, stronger effect = lower value 0.968 | locus YBR279W, strain paf1, stronger effect = lower value 0.986 | locus YCL011C, strain gbp2, stronger effect = lower value 0.984 | locus YCL016C, strain dcc1, stronger effect = lower value 0.983 | locus YCL029C, strain bik1, stronger effect = lower value 1.01 | locus YCL061C, strain MRC1, stronger effect = lower value 0.989 | locus YCL069W, strain vba3, stronger effect = lower value 0.985 | locus YCR088W, strain abp1, stronger effect = lower value 0.976 | locus YDL005C, strain med2, stronger effect = lower value 0.977 | locus YDL035C, strain GPR1, stronger effect = lower value 1.02 | locus YDL040C, strain nat1, stronger effect = lower value 0.971 | locus YDL074C, strain BRE1, stronger effect = lower value 1.03 | locus YDL101C, strain DUN1, stronger effect = lower value 1.01 | locus YDL134C, strain PPH21, stronger effect = lower value 1.01 | locus YDL185W, strain tfp1, stronger effect = lower value 1 | locus YDL192W, strain arf1, stronger effect = lower value 1 | locus YDR001C, strain nth1, stronger effect = lower value 0.992 | locus YDR069C, strain doa4, stronger effect = lower value 0.975 | locus YDR101C, strain arx1, stronger effect = lower value 0.996 | locus YDR137W, strain rgp1, stronger effect = lower value 0.986 | locus YDR150W, strain NUM1, stronger effect = lower value 1.01 | locus YDR159W, strain sac3, stronger effect = lower value 0.943 | locus YDR162C, strain NBP2, stronger effect = lower value 1.01 | locus YDR195W, strain ref2 0.93 | locus YDR297W, strain sur2, stronger effect = lower value 0.993 | locus YDR318W, strain mcm21, stronger effect = lower value 1.01 | locus YDR334W, strain swr1, stronger effect = lower value 0.966 | locus YDR335W, strain msn5, stronger effect = lower value 0.992 | locus YDR388W, stronger effect = lower value 1 | locus YDR392W, strain spt3, stronger effect = lower value 1 | locus YDR502C, strain sam2, stronger effect = lower value 0.997 | locus YEL003W, strain gim4, stronger effect = lower value 1.01 | locus YEL037C, strain rad23, stronger effect = lower value 0.985 | locus YEL061C, strain CIN8 (second series), stronger effect = lower value 0.982 | locus YEL061C, strain CIN8, stronger effect = lower value 1.01 | locus YER015W, strain faa2, stronger effect = lower value 0.996 | locus YER016W, strain bim1, stronger effect = lower value 0.976 | locus YER110C, stronger effect = lower value 1 | locus YER111C, strain swi4, stronger effect = lower value 0.967 | locus YER155C, strain BEM2 (second series), stronger effect = lower value 0.968 | locus YER155C, strain BEM2, stronger effect = lower value 0.973 | locus YER167W, strain BCK2, stronger effect = lower value 1.01 | locus YFR010W, strain ubp6, stronger effect = lower value 0.985 | locus YGL078C, strain dbp3, stronger effect = lower value 0.995 | locus YGL086W, strain mad1, stronger effect = lower value 0.993 | locus YGL167C, strain pmr1, stronger effect = lower value 0.978 | locus YGL173C, strain kem1, stronger effect = lower value 0.986 | locus YGL227W, strain vid30, stronger effect = lower value 0.982 | locus YGL240W, strain doc1, stronger effect = lower value 0.981 | locus YGL248W, strain PDE1, stronger effect = lower value 1.01 | locus YGL253W, strain hxk2, stronger effect = lower value 0.985 | locus YGR078C, strain PAC10, stronger effect = lower value 1.02 | locus YGR135W, strain pre9, stronger effect = lower value 0.998 | locus YGR229C, strain SMI1, stronger effect = lower value 1.01 | locus YGR252W, strain gcn5, stronger effect = lower value 1 | locus YHR013C, strain ard1, stronger effect = lower value 1.01 | locus YHR027C, strain rpn1, stronger effect = lower value 1 | locus YHR030C, strain SLT2, stronger effect = lower value 1.01 and 0.941 | locus YHR079C, strain IRE1 (second series), stronger effect = lower value 0.995 | locus YHR079C, strain IRE1, stronger effect = lower value 0.969 | locus YHR094C, strain hxt1, stronger effect = lower value 0.992 | locus YHR129C, strain ARP1, stronger effect = lower value 1.01 | locus YHR142W, strain chs7, stronger effect = lower value 0.986 | locus YHR200W, strain rpn10, stronger effect = lower value 0.999 | locus YIL066C, strain RNR3, stronger effect = lower value 1.01 | locus YIL073C, strain SPO22, stronger effect = lower value 1.08 | locus YIL125W, strain kgd1, stronger effect = lower value 0.994 | locus YIR030C, strain dcg1, stronger effect = lower value 0.995 | locus YJL092W, strain hpr5, stronger effect = lower value 1 | locus YJL095W, strain BCK1 (second series), stronger effect = lower value 0.985 | locus YJL095W, strain BCK1, stronger effect = lower value 1.02 and 0.998 | locus YJL115W, strain asf1, stronger effect = lower value 0.994 | locus YJL129C, strain trk1, stronger effect = lower value 0.963 | locus YJL134W, strain LCB3, stronger effect = lower value 1 | locus YJL154C, strain vps35, stronger effect = lower value 0.969 | locus YJL164C, strain tpk1, stronger effect = lower value 1 | locus YJL166W, strain qcr8, stronger effect = lower value 0.98 | locus YJL168C, strain set2, stronger effect = lower value 0.996 | locus YJL187C, strain SWE1 (second series), stronger effect = lower value 1.01 | locus YJL187C, strain SWE1, stronger effect = lower value 0.981 | locus YJR043C, strain POL32, stronger effect = lower value 1.02 | locus YJR066W, strain TOR1, stronger effect = lower value 0.987
